The full ranking holds about 4,100 sequences; the median of “arbitrary fluorescence units” is about 780, and the highest 2% start at about 22,000. This is one part of a sample in which the highest values are shown more often than they occur.

Here are results for 63 sequences from the supplement of paper PMC10681739.

The target in this assay is T1, ETS1 (UniProt P14921).
T1 sequence: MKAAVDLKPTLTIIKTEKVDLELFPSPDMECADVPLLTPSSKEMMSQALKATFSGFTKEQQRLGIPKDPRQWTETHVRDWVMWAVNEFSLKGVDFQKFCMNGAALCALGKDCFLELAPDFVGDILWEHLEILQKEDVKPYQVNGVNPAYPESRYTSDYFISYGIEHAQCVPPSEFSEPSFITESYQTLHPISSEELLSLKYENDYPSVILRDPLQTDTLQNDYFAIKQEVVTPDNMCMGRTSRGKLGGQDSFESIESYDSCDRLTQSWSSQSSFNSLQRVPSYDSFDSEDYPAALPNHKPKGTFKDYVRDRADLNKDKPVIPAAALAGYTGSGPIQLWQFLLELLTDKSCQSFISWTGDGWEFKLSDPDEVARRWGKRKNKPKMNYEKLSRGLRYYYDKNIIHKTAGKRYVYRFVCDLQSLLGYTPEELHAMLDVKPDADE
Kind of assay: ETS1 binding intensity (PBM fluorescence), ETS1 alone (arbitrary fluorescence units); higher = stronger binding. Particulars: ETS1 concentration 1 nM; RUNX1 concentration 0 nM. The protocol:
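gcPBM on 36-bp genomic-derived probes (partner site mutated) containing one ETS1 site and no RUNX1 site. Recombinant human ETS1 (1 nM) was incubated alone or with RUNX1 (25 nM) and detected by anti-ETS1 antibody fluorescence. Values are medians over 4 replicate spots (not normalised). The probes sit in constant array flanks that are not printed.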
As to ATGGAAAGGAAGTCGGTGGGAATCCGCCTCAGCGGT, the ETS1 binding intensity amounted to 1590.
Under CGCCCCGGCAGCCGCCCACGTCCGGGGGCCAGGCCT stands 802.
CTGTCGTGACCCGGCAGGAGTAGCGTCGGAAGCAAT displayed an ETS1 binding intensity of 403.
CCCACTTCCTGTCCCTGCATGCTCTGGGGCAGGCAG gave an ETS1 binding intensity of 31100.
Under AGCGCTTCCTGGCTCCGGCCCCGCCCCTGCAGTCGG stands 6440.
As to GCTCGTTTGGGGTTACTGACATCCGGCCTTCATTTC, the ETS1 binding intensity was 5140.
As to GCAGGACTTCCTGTGTTGTGCTAACCCCAAATTACA, the ETS1 binding intensity was found to be 22100.
Under GATGAGGGCTTGCGCGCAAACAGCCCGGAAATGAGG stands 1010.
In the case of GCGGAGGGAAGCGGAAATACTTGCAGTGGGGGCGAC it was 3700; in that of CCATTCCTACGGCCTTCATTGCTGCATCCGGTGGAG, 2480; in that of TATATGCACAGGAAGTCCCTTACAACCTACTCTGTT, 3590.
Under AGGGGCAGAGCACAGCACCACCGGAAGTAGGGCTCA stands 9450; under AGACCCTGTTGTCACATGGCAGGAAGTCTGCAGGTT, 1060.
The sequence TACCGGCGTTAATATAGTAAGGGCGGAAGTTCTCCT had an ETS1 binding intensity of 1190.
Under TTCGCTCCCTGAATCGCGTCGCTTCCTGAGCCGCGC stands 454; under GTCGGAAGTGGCCGTGAGCCCAAGCCGAGGTCCCGG, 1130; under AAATGAGCGGAGGTTGAGCCCTACTTCCGGTGGTGC, 14100.
In the case of GGTCTCTGCTTCCGGTCCTTGGGGTAGCACCTCTGT it was 32000; in that of CTCTGGGAGGCCGCCGCTTTCCACCGGAAAGAGGGT, 555.
Under GGGGCGATTACAGAACGGGTAACTCAGGATGATTCA stands 541; under GTCACTGTCGTATTTACTTTAGCTTCCTGTTCATCC, 1880; under TCAGGAGCCACGGACGGGCGGGGCTTCCGGGAGCAA, 1170.
CCGCCCACTTCCGTGTGGCCGCCGATTGGTCTTGCC: the ETS1 binding intensity was found to be 7350.
Sequence CTTTCTGTCGAGGTCAGGTTTCCTCTCCTTTATGAA showed an ETS1 binding intensity of 437.
Under CTCGGCCAGGAAGCACTGAGCCACTTCGGCATCGCA stands 591; under CCCCTCACTTCCCTCAACCCTTCCCATAAACTGGGA, 1620; under CGCCTCATTTCCTGTGCAACTGCTGTAAAAATAGGA, 22400.
The sequence GTAGCAACAGCAGGCTCACACACCGGAAGTGCTCGC registered an ETS1 binding intensity of 9380.
In the case of CTAGCCACCTCGGCCCCACCCTCTTCCGGCCTCAGC it was 1820.
In the case of AGCACCCCATTCTACACCTCCAGCTCATCCTGCGTC it was 389; in that of AGAAAACTACATTCAATTCTCTTTACACAGGATGTT, 661.
Under GACAAGATTGCAGGTGGCAACCCCATCCGGTTTGTT stands 1400; under AACCTCCGACTTCCGGCCGCGCAGCGGAGGGCTGAG, 32100.
As to GGACCGGAAGTAGGTTTCTACCCGAGCGCATTTTAC, the ETS1 binding intensity is 27600.
In the case of ACCTTCGCCGCTGTCCCCAGCCTCTTCCTGTCCCGG it was 1130; in that of CGACGTCACTTCCGCTGGTTCAAGCACCGTGAGACT, 21400.
Under GTCCCCTCGGTGTCACAGCAATATCCGTTCTTTGAT stands 1190; under AGGTACAACACCAGACGGTAGGCCAGGAAATCGCAG, 407; under TGACAGACCCGGAAATAAGAGGAGACAACACACTTG, 4440.
In the case of CCACCGTGCTGTAAACTGCACTTCCTCACTTAGCAC it was 870; in that of CAGCCAGCGCACCTCCTCCTCAGCTTCCTCTGGTGC, 620; in that of CGTTTCCTGTCTGGGACTGCGCCCACGCGATCACGT, 38800.
In the case of CCCAGAGCTTCCGATTGGCTCTTCTGAGGTGGCGGG, the ETS1 binding intensity was 1750.
Under TATCATTTTTACGACAGAGGTACAGGAAATTGTTTC stands 733.
In turn, CGTGTCCACGGGGACCGAAAGTGGCGTCCGGCGCAA gave an ETS1 binding intensity of 354.
Under GGCGGCTGTGAGCGCAAAACCCAAAACTTCCGATGG stands 452; under CAACTCCGGCGCCCTCAGGCCACTTCCGCCTATGTA, 4590.
Under ACTCACTTCCGTTTAGCTTATCAACTACCAAGAGAC stands 35500; under CTTCTACTTCCTGCCCCGCCCCCAGCTGTGCTCACA, 17900.
Under GGCCAAGAAATCCACTCAGAGGAAATCACAGGCCTG stands 439; under TCCCTCCTTCCGCTCTGGTTTTGGGGTTGCTTGCTG, 6220.
For CGGGAATCCACGGAATTTACTGCCGGAAGTTCGGCG, the ETS1 binding intensity amounted to 2700.
AGTAACCAGCAGGCTGTGCCGGCAGGATGTTGTCTT: the ETS1 binding intensity worked out at 469.
For the sequence GCCCCGGAAGCTCCTTAAGGAGGACCGTGTGAGTTT, the ETS1 binding intensity amounted to 1880.
In the case of CTGCCTTTCCTGCTAGGGTACAAATCACAGCCTTAG it was 1670; in that of GTGCAACTGCTGTAAAAATAGGAAGTGGGGGAGGAG, 861; in that of AACTTCCTTCCCGAGAGCCTGAAGCAGCCGTAGGCC, 9120.
Under TAGGTCACCTCCGCGACACAGCAACGGAAGTAGGGT stands 1110; under TATCAGCTTCCGACGTGCCCCTCGGTATCTGGACTA, 1600.
In turn, TGACATTTCCGGCCCCACCTCGGCCTGCAGCGCCGC returned an ETS1 binding intensity of 40200.
As to GACTGCGCCGGACGCGCCAGCCCTGCGCGATGACGT, the ETS1 binding intensity turned out to be 678.
In the case of AACAGTACTTCCGGGGCAAGTGAGCGCCTACAAGGC it was 30400; in that of ACAGAGGTGCTACCCCAAGGACCGGAAGCAGAGACC, 3940.
